Measured values from PubChem BioAssay AID1159580 (chemical genetic matrix, 2015).
Where “and” joins values, the source holds several entries; their conditions need not be identical. Identical values can stand only once. The campaign covered roughly 5,500 compounds. About 2,000 (36%) were called active. Not shown: some 18% with an inconclusive outcome. Cut-off read from the data, not from the text of the source: active = normalized growth mostly below about 0.91 (no sharp cut-off); inconclusive = no clear call, values can overlap the other calls; inactive = mostly above about 0.92. The list shows a part of the results.

Test: chemical genetic growth profiling, strain panel (AID 1159580);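 note: tested at 20 µM; growth read once vehicle control cultures reached saturation at 30 °C; 1 = growth at the plate median or of vehicle wells; lower values mean less growth of the strain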
Details: S. cerevisiae deletion strains, growth OD

Measured: normalized growth

O=C(O)C1(O)C[C@@H](O)C(O)[C@H](O)C1 (stereo partly drawn)
inactive: locus YAL021C, strain ccr4, active compounds read low 0.984 | locus YAL026C, strain drs2, active compounds read low 0.985 | locus YAL030W, strain snc1, active compounds read low 0.987 | locus YBL061C, strain skt5, active compounds read low 0.968 | locus YBR009C, strain hhf1, active compounds read low 1 | locus YBR021W, strain FUR4, active compounds read low 1.01 | locus YBR023C, strain chs3, active compounds read low 0.97 | locus YBR171W, strain sec66, active compounds read low 0.983 | locus YBR229C, strain ROT2, active compounds read low 1 | locus YBR231C, strain swc5, active compounds read low 0.983 | locus YBR279W, strain paf1, active compounds read low 0.985 | locus YCL011C, strain gbp2, active compounds read low 0.978 | locus YCL016C, strain dcc1, active compounds read low 0.973 | locus YCL029C, strain bik1, active compounds read low 1.03 | locus YCL069W, strain vba3, active compounds read low 0.988 | locus YCR088W, strain abp1, active compounds read low 0.979 | locus YDL005C, strain med2, active compounds read low 0.957 | locus YDL035C, strain GPR1, active compounds read low 0.99 | locus YDL040C, strain nat1, active compounds read low 0.979 | locus YDL074C, strain BRE1, active compounds read low 1.04 | locus YDL101C, strain DUN1, active compounds read low 1.01 | locus YDL185W, strain tfp1, active compounds read low 1.02 | locus YDL192W, strain arf1, active compounds read low 1.02 | locus YDR001C, strain nth1, active compounds read low 0.975 | locus YDR069C, strain doa4, active compounds read low 0.993 | locus YDR101C, strain arx1, active compounds read low 1.02 | locus YDR137W, strain rgp1, active compounds read low 0.996 | locus YDR150W, strain NUM1, active compounds read low 1.01 | locus YDR159W, strain sac3, active compounds read low 1 | locus YDR162C, strain NBP2, active compounds read low 1.02 | locus YDR195W, strain ref2 0.959 | locus YDR297W, strain sur2, active compounds read low 0.995 | locus YDR318W, strain mcm21, active compounds read low 0.997 | locus YDR334W, strain swr1, active compounds read low 0.962 | locus YDR335W, strain msn5, active compounds read low 0.978 | locus YDR388W, active compounds read low 1.01 | locus YDR392W, strain spt3, active compounds read low 0.994 | locus YDR502C, strain sam2, active compounds read low 1.01 | locus YEL003W, strain gim4, active compounds read low 0.983 | locus YEL037C, strain rad23, active compounds read low 0.98 | locus YEL061C, strain CIN8 (second series), active compounds read low 0.98 | locus YEL061C, strain CIN8, active compounds read low 1.01 | locus YER015W, strain faa2, active compounds read low 0.975 | locus YER016W, strain bim1, active compounds read low 0.967 | locus YER110C, active compounds read low 1.02 | locus YER111C, strain swi4, active compounds read low 0.966 | locus YER155C, strain BEM2 (second series), active compounds read low 0.969 | locus YER155C, strain BEM2, active compounds read low 1 | locus YER167W, strain BCK2, active compounds read low 0.996 | locus YFR010W, strain ubp6, active compounds read low 0.992 | locus YGL078C, strain dbp3, active compounds read low 0.998 | locus YGL086W, strain mad1, active compounds read low 1.05 | locus YGL167C, strain pmr1, active compounds read low 0.976 | locus YGL173C, strain kem1, active compounds read low 0.973 | locus YGL227W, strain vid30, active compounds read low 0.979 | locus YGL240W, strain doc1, active compounds read low 0.975 | locus YGL248W, strain PDE1, active compounds read low 1 | locus YGL253W, strain hxk2, active compounds read low 0.989 | locus YGR135W, strain pre9, active compounds read low 1.01 | locus YGR229C, strain SMI1, active compounds read low 1.02 | locus YGR252W, strain gcn5, active compounds read low 0.954 | locus YHR013C, strain ard1, active compounds read low 0.964 | locus YHR027C, strain rpn1, active compounds read low 0.994 | locus YHR030C, strain SLT2, active compounds read low 1.01 | locus YHR079C, strain IRE1 (second series), active compounds read low 1.01 | locus YHR079C, strain IRE1, active compounds read low 1 | locus YHR094C, strain hxt1, active compounds read low 1.01 | locus YHR129C, strain ARP1, active compounds read low 1.01 | locus YHR142W, strain chs7, active compounds read low 0.982 | locus YHR200W, strain rpn10, active compounds read low 1.01 | locus YIL066C, strain RNR3, active compounds read low 1.01 | locus YIL073C, strain SPO22, active compounds read low 1.06 | locus YIL125W, strain kgd1, active compounds read low 1.02 | locus YIR030C, strain dcg1, active compounds read low 1.01 | locus YJL092W, strain hpr5, active compounds read low 0.979 | locus YJL095W, strain BCK1 (second series), active compounds read low 0.997 | locus YJL095W, strain BCK1, active compounds read low 0.993 and 1 | locus YJL115W, strain asf1, active compounds read low 0.974 | locus YJL129C, strain trk1, active compounds read low 0.984 | locus YJL134W, strain LCB3, active compounds read low 1.01 | locus YJL154C, strain vps35, active compounds read low 0.971 | locus YJL164C, strain tpk1, active compounds read low 0.981 | locus YJL166W, strain qcr8, active compounds read low 1.01 | locus YJL168C, strain set2, active compounds read low 1.01 | locus YJL187C, strain SWE1 (second series), active compounds read low 1.01 | locus YJL187C, strain SWE1, active compounds read low 0.98 | locus YJR043C, strain POL32, active compounds read low 1.01 | locus YJR066W, strain TOR1, active compounds read low 0.957 | locus YKL009W, strain mrt4, active compounds read low 1.01 | locus YKL068W, active compounds read low 1.01 | locus YKL085W, strain MDH1 (second series), active compounds read low 1.01 | locus YKL085W, strain MDH1, active compounds read low 1.01 | locus YKL160W, strain elf1, active compounds read low 0.978 | locus YKR001C, strain vps1, active compounds read low 1.04 | locus YKR026C, strain gcn3, active compounds read low 0.986 | locus YKR091W, strain srl3, active compounds read low 0.986 | locus YLL001W, strain dnm1, active compounds read low 0.962 | locus YLL026W, active compounds read low 0.978 | locus YLL041C, strain sdh2, active compounds read low 1 | locus YLR027C, strain aat2, active compounds read low 0.981 | locus YLR039C, strain RIC1, active compounds read low 1.07 | locus YLR058C, strain SHM2, active compounds read low 1.01 | locus YLR102C, strain apc9, active compounds read low 1.01 | locus YLR113W, strain HOG1, active compounds read low 1.02 | locus YLR221C, strain rsa3, active compounds read low 0.987 | locus YLR258W, strain gsy2, active compounds read low 0.973 | locus YLR262C, strain YPT6 (second series), active compounds read low 1.04 | locus YLR262C, strain YPT6, active compounds read low 1.1 | locus YLR268W, strain sec22, active compounds read low 1.04 | locus YLR320W, strain mms22, active compounds read low 0.974 | locus YLR330W, strain CHS5, active compounds read low 1 | locus YLR342W, strain FKS1 (second series), active compounds read low 1.01 | locus YLR342W, strain FKS1, active compounds read low 0.976 | locus YLR357W, strain rsc2, active compounds read low 0.995 | locus YLR370C, strain arc18, active compounds read low 0.992 | locus YLR371W, strain rom2, active compounds read low 1.02 | locus YLR384C, strain iki3, active compounds read low 0.983 | locus YLR418C, strain cdc73, active compounds read low 1.01 | locus YML016C, strain PPZ1, active compounds read low 1.01 | locus YML032C, strain rad52, active compounds read low 0.989 | locus YML120C, strain ndi1, active compounds read low 0.968 | locus YML124C, strain tub3, active compounds read low 1.01 | locus YMR058W, strain fet3, active compounds read low 0.964 | locus YMR078C, strain ctf18, active compounds read low 1.02 | locus YMR125W, strain sto1, active compounds read low 0.972 | locus YMR129W, active compounds read low 0.976 | locus YMR205C, strain PFK2, active compounds read low 0.984 | locus YMR223W, strain ubp8, active compounds read low 1 | locus YMR231W, strain pep5, active compounds read low 0.972 | locus YMR263W, strain SAP30, active compounds read low 1.01 | locus YMR307W, strain GAS1, active compounds read low 0.994 | locus YNL067W, strain RPL9B, active compounds read low 1.01 | locus YNL071W, strain lat1, active compounds read low 0.989 | locus YNL183C, strain NPR1, active compounds read low 0.953 | locus YNL209W, strain ssb2, active compounds read low 0.983 | locus YNL233W, strain BNI4, active compounds read low 1.01 | locus YNL248C, strain rpa49, active compounds read low 0.98 | locus YNL250W, strain rad50, active compounds read low 1.02 | locus YNL271C, strain bni1, active compounds read low 1.02 | locus YNL298W, strain CLA4, active compounds read low 1.02 | locus YNL307C, strain MCK1, active compounds read low 1.02 | locus YNL322C, strain KRE1 (second series), active compounds read low 0.969 | locus YNR049C, strain mso1, active compounds read low 0.963 | locus YNR052C, strain pop2, active compounds read low 0.999 | locus YOL012C, strain htz1 0.956 | locus YOL147C, strain pex11, active compounds read low 1.02 | locus YOR001W, strain rrp6, active compounds read low 1 | locus YOR061W, strain CKA2, active compounds read low 1.01 | locus YOR069W, strain VPS5, active compounds read low 1.01 | locus YOR070C, strain gyp1, active compounds read low 0.962 | locus YOR080W, strain dia2, active compounds read low 0.972 | locus YOR083W, strain WHI5, active compounds read low 0.981 | locus YOR106W, strain vam3, active compounds read low 1 | locus YOR136W, strain idh2, active compounds read low 1.03 | locus YOR144C, strain elg1, active compounds read low 1.02 | locus YOR184W, strain ser1, active compounds read low 1.01 | locus YOR231W, strain MKK1, active compounds read low 0.997 | locus YOR265W, strain rbl2, active compounds read low 0.989 | locus YOR270C, strain vph1, active compounds read low 1.03 | locus YOR290C, strain snf2, active compounds read low 0.992 | locus YOR316C, strain cot1, active compounds read low 1.01 | locus YPL051W, strain arl3, active compounds read low 0.992 | locus YPL055C, strain LGE1, active compounds read low 1.01 | locus YPL078C, strain atp4, active compounds read low 0.982 | locus YPL106C, strain sse1, active compounds read low 0.961 | locus YPL240C, strain hsp82, active compounds read low 1.01 | locus YPL241C, strain CIN2, active compounds read low 1.02 | locus YPL256C, strain CLN2, active compounds read low 0.992 | locus YPR119W, strain clb2, active compounds read low 1.01 | locus YPR141C, strain kar3, active compounds read low 1.01 | locus YPR163C, strain tif3, active compounds read low 1.03 | locus YPR167C, strain met16, active compounds read low 1.01 | strain wtn01, active compounds read low 1.05
